# Results from the OligoGym collection.
# Target: ACCN2
# Experiment: pooled miR-30 sensor sort-seq; sequence = guide strand
# Conditions: shRNA
# Also: reference of the scale not given here.
row,Sequence,sensor-assay potency score (higher = more potent)
1,TTGAACGTGTAGCACTTTCCAT,-0.501
2,TTTGACGTCGTCCAGGCTGAGG,-1.49
3,TAGTACTGCACACGCTCCGTGC,-0.962
4,TTGGCTAAAGCGGAACTCGTTG,-0.0624
5,TTTGCTGGGGATCTTGACCATG,-1.14
6,TATAGCAATATAGAGTCTGTAT,-0.0507
7,ATAGCGTGTGAAGACCACCTTG,-0.485
8,TTTTCCTCGTCGGCACAGCTTG,-1.19
9,TTCAATGGTCTCATAGTTGAGG,-0.393
10,TGGATCTGCACTTTGATGCCTG,-0.178
11,TTGAAGTCTTCAGCGCTGCAGA,-0.498
12,TCGTTGAGGTTGCACAGCGTGA,-1.57

# Target: ACCN3
# Experiment: as above
# Conditions: shRNA
row,Sequence,sensor-assay potency score (higher = more potent)
1,TAAATGTGTAGCACTTTCCCAT,-0.325
2,TGTAGTAGCGCACCCTCTCAGC,-1.06
3,TTCGGCAGCCGCACTTCCGAGC,-1.09
4,TATCCCAGGACCTTGTCTCGGA,-0.411
5,TGTAGCACTTTCCCATCCGGGT,-0.708
6,TAGTAGTGGTGAGCAGCTCTGC,-0.938
7,TTTCTCGCTCATCCAGGGCAGT,-1.12
8,TTGCACAGGGTGACAGCCGGGA,-0.486
9,TTGTCTCGGAACACCTCACAGA,-0.903
10,TAGCACTTTCCCATCCGGGTGA,0.401

# Target: ACOT1
# Experiment: as above
# Conditions: shRNA
row,Sequence,sensor-assay potency score (higher = more potent)
1,TTTTACCTCAGGATGACTGAGC,-0.46
2,TCGCACGTCGCGCTTCACCAGC,-1.56
3,AGCTCTTCTGGTCAGGTCCTTC,-1.49
4,TTCATAGTTATAGTAAGCCAGA,-1.24
5,ATCTTTGGTCACCTTGATGCGA,-0.779
6,TAGCGCTCGTGCCGCACCCGGC,-1.32
7,AGTTGTGGTCATCCTGACCTAC,-1.25
8,TACCTCAGGATGACTGAGCAAG,-0.802
9,TTGTAGCGTAAGGTTCCCCCAA,-1.03
10,AACATGTCCACAATGCCAGGAA,-0.319
11,TGAGCAAGTAGTTCACAGCTTC,-0.12
12,ATTCGCACCGGTTCGTCCCAGC,-0.912

# Target: ACOT6
# Experiment: as above
# Conditions: shRNA
row,Sequence,sensor-assay potency score (higher = more potent)
1,TAGTGATTTTTACTTTTCCTAG,-1.27
2,AATACTAGGACCTTTCACCTTT,0.28
3,TATCCTTGTAATGTAGAGGAGC,-0.764
4,TTTCCCATGAGCTTGTAGCCTT,-0.268
5,TTCTGGGTAACAGATTATCTGG,-1.27
6,TTGGTGATTGTGTTCCTCCAGT,-0.204
